# Reference: ChEMBL document CHEMBL1201862, “PubChem BioAssay data set” (2004)
# About 6,100 (13%) of roughly 48,000 sequences were called active. Rule as the data show it: active = GI50 up to about 1.1 µM and inactive = higher. The list comes from a sample in which actives are over-represented; it also holds similar and randomly drawn sequences. Potency and affinity values are given separately.
# System: SR
row,Substance,GI50
1,"CISPLATIN, CHEMBL11359",618 nM
2,"[Bis(aminomethyl)diethylsilane]tetrachloroplatinum(IV), CHEMBL2146203",382 nM
3,"[Bis(aminomethyl)tetramethylenesilane]tetrachloropaltinum(IV), CHEMBL2146189",499 nM
4,"[Bis(aminomethyl)dimethylsilane]tetrachloroplatinum(IV), CHEMBL2146190",3440 nM
5,"[Bis(aminomethyl)tetramethylenesilane]dichloropaltinum(II), CHEMBL2146205",3520 nM
6,"[Bis(aminomethyl)pentamethylenesilane]tetrachloropaltinum(IV), CHEMBL2146204",422 nM
7,"[Bis(aminomethyl)pentamethylenesilane]dichloropaltinum(II), CHEMBL2146202",1490 nM
8,"mu-(1,7-nanodiamine-N,N')bis-(cis-aminedichloroplatimum (II)), CHEMBL2146215",2780 nM
